Test results taken from PubChem BioAssay (NCATS).
Several values for one entry are separate records, joined by “and”; a condition that tells them apart may be missing. Identical values can stand only once. Inconclusive results are not listed. Activity calls are given as the source filed them. Calls follow the shape of the dose curve; as a rule, active = well fitted activation curve with a large enough effect; inconclusive = small, poorly fitted or top-dose-only effect; inactive = no such curve, though single readings can be large or run the other way.

The molecules below were run against Cellular tumor antigen p53 (Homo sapiens) (UniProt P04637) (assay: Primary qHTS for small molecule compounds that upregulate eGFP-tagged delta133p53alpha (in N-terminal) cells. (AID 2060322;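 also: series mostly up to about 56 µM; 0% = DMSO vehicle and 100% = reference activator; nearly all actives have a fitted effect of over 75% in size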)). Conditions: NCI-H358 eGFP-delta133p53alpha fluorescence, 24 h; activation: stronger effect = higher value.
Cellular tumor antigen p53 (Homo sapiens), sequence (P04637 whole entry, looked up): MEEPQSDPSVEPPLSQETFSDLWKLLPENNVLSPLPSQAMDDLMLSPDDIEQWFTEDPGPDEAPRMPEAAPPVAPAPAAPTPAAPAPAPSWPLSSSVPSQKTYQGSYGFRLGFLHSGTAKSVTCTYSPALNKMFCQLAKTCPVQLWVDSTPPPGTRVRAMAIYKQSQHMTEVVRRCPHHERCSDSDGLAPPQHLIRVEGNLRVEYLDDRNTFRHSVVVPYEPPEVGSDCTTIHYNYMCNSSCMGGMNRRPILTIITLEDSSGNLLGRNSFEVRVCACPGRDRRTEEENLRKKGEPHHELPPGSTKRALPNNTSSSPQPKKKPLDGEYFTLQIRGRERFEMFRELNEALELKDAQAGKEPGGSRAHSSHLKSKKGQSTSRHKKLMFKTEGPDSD
In short: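 NCI-H358 cells pre-induced 24 h with 10 ng/ml doxycycline to express N-terminal eGFP-delta133p53alpha, then dosed 24 h at 37C without doxycycline; fixed, Hoechst-stained, GFP intensity by laser scanning cytometry, normalized to DMSO (0%) and 57.5 uM 5-azacytidine (100%).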

Row | SMILES | activation
1 | CCC(C)(CN(C)C)OC(=O)c1ccccc1 (configuration not stated) | -10.9% (inactive)
2 | CC1(c2ccccc2)OC(C(=O)O)=CC1=O (configuration not stated) | 26.8% (inactive)
3 | C1=CC2C3C=CC(C3)C2C1 (configuration not stated) | 16.4% (inactive)
4 | Nc1nc(F)nc2c1ncn2[C@@H]1O[C@H](COP(=O)(O)O)[C@@H](O)[C@H]1O | -4.99% (inactive)
5 | C[C@]12CC[C@H]3[C@@H](CCC4=CC(=O)CC[C@@]43C)[C@@H]1CC[C@@H]2C(=O)CO | -5.86% (inactive)
6 | CC1(C)O[C@H]2C[C@@H]3[C@H]4CCC5=CC(=O)C=C[C@]5(C)[C@@]4(F)[C@@H](O)C[C@]3(C)[C@]2(C(=O)CO)O1 | 8.11% (inactive)
7 | CC[C@H]1OC(=O)[C@H](C)[C@@H](O[C@H]2C[C@@](C)(OC)[C@@H](O)[C@H](C)O2)[C@H](C)[C@@H](O[C@@H]2O[C@@H](C)C[C@H](N(C)C)[C@@H]2O)[C@](C)(O)C[C@@H](C)C(=O)[C@H](C)[C@@H](O)[C@]1(C)O | 29.3% (inactive)
8 | NS(=O)(=O)c1ccc(NC(=O)CCC(=O)O)cc1 | 14.1% (inactive)
9 | CCCCCCOC(=O)N=C(N)c1ccc(NCc2nc3cc(C(=O)N(CCC(=O)OCC)c4ccccn4)ccc3n2C)cc1 | 20.7% (inactive)
10 | O[C@@H]1CO[C@H]2[C@@H]1OC[C@@H]2O | -14.2% (inactive)
11 | CNS(=O)(=O)Cc1ccc2[nH]cc(CCN(C)C)c2c1 | -6.69% (inactive) and -7.27% (inactive)
12 | CN=C(NC#N)Nc1ccc(C2=NNC(=O)CC2C)cc1 (configuration not stated) | 6.69% (inactive)
